# Screens as filed in PubChem.
# PostGolgi ctrl: growth inhibition of yeast control strain, primary screen, counter-screen for post-Golgi transport modulator project; efflux-deficient yeast background strain, growth absorbance A615, 16 h; inhibition, % at 10 µM; 5% of 98,000 active; AID 738, 2007
# CYP2C19 inh: blockers of cytochrome P450 2C19 activity – biochemical, luminescence, ADME assay, primary screen | inhibition, % at 5 µM | 21% of 96,000 active | CYP2C19 Supersomes, luciferin-H EGE luminescence, 30 min | AID 778, 2007 | P33261;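 active means CYP2C19 inhibition above a set limit at 5 µM in the primary screen, cut at about 50% in these data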;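 further: plate controls were negative control wells for no effect and 2.5 mM tranylcypromine positive control for full effect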
# Target sequence (P33261 whole entry, looked up): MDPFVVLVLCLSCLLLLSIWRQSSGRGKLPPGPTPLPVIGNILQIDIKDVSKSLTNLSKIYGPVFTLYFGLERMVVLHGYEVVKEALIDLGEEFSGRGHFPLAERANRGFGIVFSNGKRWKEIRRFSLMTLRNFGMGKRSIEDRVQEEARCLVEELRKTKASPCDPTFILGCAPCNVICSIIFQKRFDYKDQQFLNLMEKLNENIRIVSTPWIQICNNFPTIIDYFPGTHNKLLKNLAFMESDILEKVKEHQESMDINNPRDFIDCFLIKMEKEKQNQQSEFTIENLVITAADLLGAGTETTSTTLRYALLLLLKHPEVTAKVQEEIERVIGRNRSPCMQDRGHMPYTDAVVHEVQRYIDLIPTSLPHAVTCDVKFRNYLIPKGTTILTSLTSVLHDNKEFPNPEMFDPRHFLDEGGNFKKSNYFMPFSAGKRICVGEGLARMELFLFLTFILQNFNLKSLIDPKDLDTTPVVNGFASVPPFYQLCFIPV
# CYP2C19 act: human CYP2C19 activators, primary screen, biochemical, luminescence. recombinant CYP2C19, luciferin-H EGE luminescence; hits give high values; 0 = fully inhibited enzyme, 1 = untreated enzyme. activation factor at 5 µM. 96,000 tested, under 10 active. AID 1025, 2008;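 active means activation factor of at least 2 at 5 µM in the primary screen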;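 further: 0 = wells with 2.5 mM tranylcypromine and 1 = vehicle-only wells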
# PostGolgi yeast: phenotypic screen on post-Golgi transport, primary screen; post-Golgi transport phenotypic cell assay; inhibition, % at 10 µM; 0.9% of 98,000 active;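 further: yeast cells grown in 1536-well plates; yeast grown about 18 h at 30C before absorbance read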
# CYP2C9 inhib: blockers of cytochrome P450 2C9 activity – biochemical, luminescence, ADME assay, primary screen; inhibition, % at 5 µM; 20% of 96,000 active; CYP2C9 Supersomes, luciferin-H conversion;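 active means blocking of liver enzyme CYP2C9 beyond about 50% at 5 µM, limit read from the data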
# CYP2C9 act: human CYP2C9 activators, primary screen, biochemical, luminescence; recombinant CYP2C9, luciferin-H conversion; hits give high values; factor 1 = untreated enzyme, 0 = blocked; activation factor at 5 µM; 1.4% of 96,000 active; AID 1024, 2008;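 active means activation factor of 2 or more for CYP2C9 at a 5 µM dose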;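 further: 0 = sulfaphenazole-blocked wells and 1 = vehicle-only wells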
# Numbers without * were called inactive; / = no result shown. These entries were drawn from the full list. Unless noted, no stated cut-off is given here; in the data, active means inhibition above about 30%; inactive means the rest.
SMILES,PostGolgi ctrl,CYP2C19 inh,CYP2C19 act,PostGolgi yeast,CYP2C9 inhib,CYP2C9 act
CCn1c(SCC(=O)N/N=C/C(C)=C/c2ccco2)nnc1-c1ccccc1,2,85*,0.2,-5,47,0.5
Cc1sc2nc(N)sc2c1C,13,-7,1.1,0,-6,1.1
O=C(N/N=C\c1ccccc1)c1sccc1-n1cccc1,1,33,0.7,-18,34,0.7
COc1ccc(C2CC(=O)c3c(C)nc(N4CCN(c5ccccc5)CC4)nc3C2)cc1 (centres undefined),13,21,0.8,-2,42,0.6
Cc1csc2ncc(C(=O)NCc3ccccc3Cl)c(=O)n12,5,/,/,9,/,/
CC(C)(C)c1cc(C(=O)O)c(CN2CCCCC2)o1,1,19,0.8,5,2,1
CC(=O)c1nc(N2C(=O)CC(Cc3cccc(C)c3)C2=O)sc1C (centres undefined),18,37,0.6,-18,49,0.5
NC(=O)c1sc2cc(C(F)(F)F)cnc2c1-c1cccs1,10,20,0.8,3,24,0.8
CCC(=O)c1cc2c(cc1NC(=O)C(C)C)OCCO2,-5,12,0.9,-1,24,0.8
COc1ccc(OC)c(S(=O)(=O)n2nc(-c3ccccc3)cc2N)c1,11,24,0.8,3,39,0.6
CCOC(=O)N1CCN(S(=O)(=O)c2ccc(C)c(C)c2C)CC1,13,99*,0,-1,-6,1.1
CCNc1nc(NCC)n2c(SCc3ccc(F)cc3)nnc2n1,4,96*,0,17,3,1
NCCCCCNC(=O)/C=N\O,4,-6,1.1,7,-2,1
CC1(C)Cc2c(c(-c3ccccc3)nc(N3CCCC3)c2C(N)=O)CO1,4,-11,1.1,-2,-12,1.1
CCNS(=O)(=O)c1ccc(NC(=O)Cc2ccc(F)cc2)cc1,2,10,0.9,-2,48,0.5
COc1ccc(C(CNC(=O)c2ccc3c(c2)C(=O)N(CCC(C)C)C3=O)N2CCOCC2)cc1 (centres undefined),19,88*,0.1,4,88*,0.1
COc1ccc(-c2nnn(CC(=O)N(Cc3cccs3)C(C)C(=O)NCCC(C)C)n2)cc1OC (centres undefined),3,34,0.7,-2,31,0.7
COc1ccccc1N(CC(=O)NC1CCCC1)C(=O)c1csnn1,1,91*,0.1,0,16,0.8
COc1cc(-c2nnc3sc(C4CCCCC4)nn23)cc(OC)c1OC,22,75*,0.3,2,77*,0.2
Cc1ccc(CN2CCN(CC3CC4C=CC3C4)CC2)cc1 (centres undefined),1,14,0.9,12,-5,1.1
COCCn1cc(C(=S)N2CCOCC2)c2ccccc21,-8,-5,1.1,4,-33,1.3
CCOC(=O)c1cnn(-c2nc(CC)nc3sc4c(c23)CCC4)c1N,5,1,1,0,-3,1
O=S(=O)(c1ccc(Cl)cc1)c1snnc1-c1ccccc1,34*,90*,0.1,6,29,0.7
COc1ccc(S(=O)(=O)n2nc(OC(=O)C3CCCCC3)cc2N)cc1,13,-15,1.1,-4,-12,1.1
O=C1CC(C(=O)NCc2ccccc2)N=C(N2CCCCC2)N1 (centres undefined),8,-11,1.1,-11,-21,1.2
SMILES,PostGolgi ctrl,CYP2C19 inh,CYP2C19 act,PostGolgi yeast,CYP2C9 inhib,CYP2C9 act
COC(=O)c1cc(NC2c3ccccc3C(=O)N2CCN2CCOCC2)cc(C(=O)OC)c1 (centres undefined),8,98*,0,-5,36,0.6
COc1ccc(CCNC(=O)c2c(O)c3c([nH]c2=O)CCCC3)cc1,0,19,0.8,3,38,0.6
COc1ccc(OC)c(C2C=C(c3ccc(C)c(C)c3)Nc3nnnn32)c1 (centres undefined),1,97*,0,-1,96*,0
O=C(NNC(=O)C(c1ccccc1)c1ccccc1)c1cccs1,2,56*,0.4,3,91*,0.1
CCOC(=O)N1CCN(c2ncnc3c2oc2nc(C(C)C)c4c(c23)CCC4)CC1,4,86*,0.1,9,65*,0.4
Cc1ccc(C(=O)ON=C2CCN(S(=O)(=O)c3ccccc3)CC2)cc1,10,12,0.9,12,-3,1
O=C(CSc1nnc(-c2ccccn2)n1Cc1ccccc1)Nc1ccc2c(c1)OCO2,11,1,1,7,15,0.8
O=C(Cn1c(C(=O)N2CCN(C3CCCC3)CC2)cc2sccc21)c1ccccc1,5,80*,0.2,10,40,0.6
CCOC(=O)C(NC(=O)c1ccc(F)cc1)(Nc1nnc(C)s1)C(F)(F)F (centres undefined),30*,14,0.9,1,-2,1
COc1ccc(NS(=O)(=O)c2cccc(C(=O)N/N=C(\C)c3ccc(-n4ccnc4)cc3)c2)cc1,4,93*,0.1,8,99*,0
COc1ccc(NC(=O)NCCCN2CCN(c3cc(C)ccc3C)CC2)cc1,3,22,0.8,6,21,0.8
O=C1NN=C(c2ccc(Cl)cc2)CC1c1cccc(Cl)c1 (centres undefined),46*,68*,0.3,12,18,0.8
CCOC(=O)c1cccc(NC(=O)CN(C)S(=O)(=O)c2cnc[nH]2)c1,6,54*,0.5,3,94*,0.1
Cc1cc(NC(=O)c2cnn3cccnc23)nn1CC(=O)Nc1cccnc1,8,0,1,-2,7,0.9
CC(C)C(=O)NC(c1ccco1)c1c(O)ccc2ccccc12 (centres undefined),-8,26,0.7,-11,66*,0.3
COc1ccc(-c2cn3c(n2)CCC3)cc1,4,-9,1.1,-4,0,1
CC(C)CC(=O)Nc1cccc(C(=O)Nc2ccccc2C(=O)O)c1,4,7,0.9,2,74*,0.3
Cc1ccc(CNC(=O)CSc2nc3n[nH]c(C)c3c(=N)n2-c2cccc(C)c2)cc1,4,66*,0.3,10,54*,0.5
Cc1nn(-c2nc3ccccc3s2)c(C)c1Oc1ccccc1O,-2,/,/,2,/,/
CCCCCCN1C(=O)C(O)=C(C(C)=O)C1c1ccc(Cl)cc1 (centres undefined),29,20,0.8,3,75*,0.2
Cc1c(Cl)c([N+](=O)[O-])nn1CCCC(=O)Nc1sc2c(c1C#N)CCC2,4,-12,1.1,-2,35,0.7
COc1ccc2[nH]c(=O)c(CN(C(=O)C3CCCO3)c3ccc(C)cc3)cc2c1 (centres undefined),3,21,0.8,10,39,0.6
O=C1Nc2ccc(S(=O)(=O)N3CCCC3C(=O)O)c3cccc1c23 (centres undefined),12,-1,1,-1,-3,1
